The values below come from PubChem BioAssay (Tox21).

Molecules are shown by their SMILES. “And” between values parts separate entries of the source, which are not always exact repeats. Equal entries are not always repeated. A number with no mark means an inactive call. Results filed as inconclusive are left out. The source made the active and inactive calls. Calls come from the whole dose curve; as a rule, active = well fitted curve in the direction sought with a large enough effect in the repeat runs; inconclusive = weak or mixed curves; inactive = no such curve, though single readings can be large; an effect the other way counts as inactive or inconclusive.

Assay [1] is described as follows: Caspase-3/7 induction in HepG2 cells by small molecules, qHTS assay (AID 1346978). Note: nearly all actives have a fitted effect of over 15% in size. An outline of the steps:
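Wild-type HepG2 cells, 2,000/well, settled 5 hr at 37 C and 5% CO2, then compound-treated for 17 hr; caspase-3/7 activity read by luminescent Caspase-Glo 3/7 after 30 min at room temperature.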
(In general: qHTS replaces the single test concentration by a dilution series.)

A short description of assay [2]: Caspase-3/7 induction in CHO-K1 cells by small molecules, qHTS assay (AID 1346980). Note: nearly all actives have a fitted effect of over 15% in size. The method in brief: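 Wild-type CHO-K1 cells exposed to compounds for 17hr at 37 C, 5% CO2. Caspase-3/7 activity then measured by Caspase-Glo 3/7 luminescence after 30min at room temperature.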
Assay [3] can be described thus: Caspase-3/7 induction in HepG2 cells by small molecules, qHTS cell viability counter screen (AID 1346981). Note: nearly all actives have a fitted effect of over 30% in size. Note: potency is the fitted concentration of half-maximal effect. The method in brief:
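Treatment of HepG2 cells with DMSO-delivered compounds ran 16 hr at 37 C following a 5-hr pre-incubation of 2,000 cells/well. CellTiter-Fluor fluorescence, read after 1 hr, served as the viability measure in a qHTS format.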

Assay [4] concerns the target Nuclear receptor subfamily 1 group I member 2 (Homo sapiens) (UniProt O75469). Nature of the assay: Human pregnane X receptor (PXR) small molecule agonists, qHTS assay (AID 1346982). Note: nearly all actives have a fitted effect of over 35% in size. Note: potency is the fitted concentration of half-maximal effect. An outline of the steps:
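Stable HepG2 line reporting PXR-mediated CYP3A4 expression via luciferase. Treatment: 24 hr with compounds in DMSO at 37 C. Detection: ONE-Glo luminescence.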

Assay [5] addresses Cytochrome P450 2C19 (Homo sapiens) (UniProt P33261). The assay can be described thus: Cytochrome P450 Family 2 Subfamily C Member 19 (CYP2C19) small molecule antagonists: luciferase reporter qHTS assay (AID 1671197). Note: nearly all actives have a fitted effect of over 65% in size. Note: potency is the fitted concentration of half-maximal effect. The method in brief: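 CYP2C19 P450-Glo, 1536-well qHTS. Cpd + enzyme/proluciferin substrate 10 min RT; + NADPH regen, 37C 1 h; stop with luciferin detection reagent, 20 min RT, luminescence (RLU). Pos ctrl ketoconazole.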

In assay [6] the target is Cytochrome P450 2C9 (Homo sapiens) (UniProt P11712). Nature of the assay: Cytochrome P450 Family 2 Subfamily C Member 9 (CYP2C9) small molecule antagonists: luciferase reporter qHTS assay (AID 1671198). Note: nearly all actives have a fitted effect of over 50% in size. Note: potency is the fitted concentration of half-maximal effect. An outline of the steps: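 P450-Glo proluciferin substrate with CYP2C9 enzyme; 10 min RT preincubation, then NADPH regeneration 1 h at 37C; luciferin detection reagent 20 min RT, luminescence in relative luminescence units.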
For orientation: In a reporter assay the amount or activity of a reporter protein is the signal.

Assay [7] has as its target Cytochrome P450 1A2 (Homo sapiens) (UniProt P05177). Nature of the assay: Cytochrome P450 Family 1 Subfamily A Member 2 (CYP1A2) small molecule antagonists: luciferase reporter qHTS assay (AID 1671199). Note: nearly all actives have a fitted effect of over 50% in size. Note: potency is the fitted concentration of half-maximal effect. An outline of the steps: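 Read-out is luminescence from luciferin detection reagent (20 min) proportional to CYP1A2 activity; compounds in DMSO preincubated 10 min with enzyme and proluciferin substrate, then NADPH regeneration solution, 1 h, room temperature.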

The target in assay [8] is Voltage-gated inwardly rectifying potassium channel KCNH2 (Homo sapiens) (UniProt Q12809). Nature of the assay: Human Ether-a-go-go-Related Gene (hERG) channel small molecule antagonists: fluorescence cell-based qHTS assay (AID 1671200). Note: nearly all actives have a fitted effect of over 50% in size. Note: potency is the fitted concentration of half-maximal effect. An outline of the steps: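 Measured: Tl+ flux via fluorescence (480/540 nm) in hERG-expressing U2OS cells after 1 h dye loading at room temperature.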
(In general: The hERG channel carries a current that helps repolarise heart muscle cells.)

Assay [9] concerns the target Cytochrome P450 3A4 (Homo sapiens) (UniProt P08684). The assay can be described thus: Cytochrome P450 Family 3 Subfamily A Member 4 (CYP3A4) small molecule antagonists: luciferase reporter qHTS assay (AID 1671201). Note: nearly all actives have a fitted effect of over 50% in size. Note: potency is the fitted concentration of half-maximal effect. The method in brief: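 Setup: enzyme-substrate mix, compound pin transfer, 10 min RT. Reaction: NADPH regeneration solution, 1 h RT. Readout: detection reagent stops turnover, luminescence measured after 20 min, expressed in relative luminescence units.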

Assay [10] concerns the target Nuclear receptor subfamily 1 group I member 2 (Rattus norvegicus) (UniProt Q9R1A7). The assay can be described thus: Rat pregnane X receptor (rPXR) activation by small molecules, qHTS assay (AID 1346983). Note: nearly all actives have a fitted effect of over 20% in size. To be noted: rPXR luciferase reporter cells, One-Glo luminescence, 24 h; max activation: stronger effect = higher value. The method in brief:
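Cell-based rPXR activation assay: rPXR cells, 2,000 per well, rested 5hr at 37 C, then exposed to compounds in DMSO for 24 hr at 37 C. Luciferase activity read by One-Glo luminescence after 30 min at room temperature.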

The target in assay [11] is Nuclear receptor subfamily 1 group I member 2 (Homo sapiens) (UniProt O75469). Nature of the assay: CYP3A4 induction through human pregnane X receptor (PXR) by small molecules, qHTS assay (AID 1346984). Note: nearly all actives have a fitted effect of over 40% in size. Note: potency is the fitted concentration of half-maximal effect. An outline of the steps:
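After 24 h at 37C with compound, DPX-2 cells (HepG2, co-transfected PXR response element and CYP3A4 promoter-luciferase) got 3uM final P450-Glo Luciferin-IPA for 3 h; One-Glo luminescence followed.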

Assay [12] shares this target. Nature of the assay: Human pregnane X receptor (PXR) activation by small molecules, qHTS assay (AID 1346985). Note: nearly all actives have a fitted effect of over 40% in size. The method in brief:
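DPX-2 cells (HepG2 co-transfected with a PXR response element and a CYP3A4-promoter luciferase construct) were seeded at 2,000 per well, rested 5 hr at 37C, then exposed to DMSO-dissolved compounds for 24 hr. Activation was read as luciferase luminescence.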

Assay [13] has as its target Cytochrome P450 2D6 (Homo sapiens) (UniProt P10635). Nature of the assay: Cytochrome P450 Family 2 Subfamily D Member 6 (CYP2D6) small molecule antagonists: luciferase reporter qHTS assay (AID 1671196). Note: nearly all actives have a fitted effect of over 50% in size. Note: potency is the fitted concentration of half-maximal effect. The method in brief: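 Chemicals tested for interference with CYP2D6 activity; proluciferin substrate, NADPH regeneration, 1 h at room temperature, luminescent detection.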

Assay [14] is described as follows: Caspase-3/7 induction in CHO-K1 cells by small molecules, qHTS cell viability counter screen (AID 1346979). Note: nearly all actives have a fitted effect of over 35% in size. Note: potency is the fitted concentration of half-maximal effect. The method in brief:
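To flag cytotoxic compounds, treated CHO-K1 wild-type cells were given CellTiter-Fluor at 16hr and read fluorescently after 1hr at 37C; the caspase-3/7 luminescence was measured in these same wells.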
% is set by controls: 0 for no effect and ±100 for the full control effect.

Cytochrome P450 2D6 (Homo sapiens), sequence (P10635 whole entry, looked up): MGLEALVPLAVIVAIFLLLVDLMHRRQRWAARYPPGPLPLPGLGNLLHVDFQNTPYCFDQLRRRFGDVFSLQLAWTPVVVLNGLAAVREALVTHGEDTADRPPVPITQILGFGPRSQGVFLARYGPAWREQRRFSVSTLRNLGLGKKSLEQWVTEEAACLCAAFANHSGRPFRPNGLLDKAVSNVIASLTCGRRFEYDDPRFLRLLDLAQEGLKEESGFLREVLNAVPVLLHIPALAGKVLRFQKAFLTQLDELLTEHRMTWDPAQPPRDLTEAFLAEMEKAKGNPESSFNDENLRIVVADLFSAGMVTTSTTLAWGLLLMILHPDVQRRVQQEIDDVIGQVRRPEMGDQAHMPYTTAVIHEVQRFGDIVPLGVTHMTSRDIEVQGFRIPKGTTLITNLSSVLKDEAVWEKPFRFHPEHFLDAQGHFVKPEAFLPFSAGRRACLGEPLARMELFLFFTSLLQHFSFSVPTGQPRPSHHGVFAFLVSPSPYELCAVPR
Cytochrome P450 2C9 (Homo sapiens), sequence (P11712 whole entry, looked up): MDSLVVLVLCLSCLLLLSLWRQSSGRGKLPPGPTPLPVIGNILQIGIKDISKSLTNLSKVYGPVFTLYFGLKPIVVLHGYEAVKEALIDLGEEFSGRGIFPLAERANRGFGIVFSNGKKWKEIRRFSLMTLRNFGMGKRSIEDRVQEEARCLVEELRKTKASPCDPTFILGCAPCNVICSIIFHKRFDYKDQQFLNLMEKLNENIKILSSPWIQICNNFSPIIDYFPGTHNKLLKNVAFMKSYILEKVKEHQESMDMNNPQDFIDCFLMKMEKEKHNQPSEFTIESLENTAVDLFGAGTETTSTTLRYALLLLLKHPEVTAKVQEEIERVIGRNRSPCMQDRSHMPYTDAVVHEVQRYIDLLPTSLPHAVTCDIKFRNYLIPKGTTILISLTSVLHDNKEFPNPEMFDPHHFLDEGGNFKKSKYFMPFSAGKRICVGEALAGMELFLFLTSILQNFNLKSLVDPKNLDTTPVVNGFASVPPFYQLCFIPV
Nuclear receptor subfamily 1 group I member 2 (Homo sapiens), sequence (O75469 whole entry, looked up): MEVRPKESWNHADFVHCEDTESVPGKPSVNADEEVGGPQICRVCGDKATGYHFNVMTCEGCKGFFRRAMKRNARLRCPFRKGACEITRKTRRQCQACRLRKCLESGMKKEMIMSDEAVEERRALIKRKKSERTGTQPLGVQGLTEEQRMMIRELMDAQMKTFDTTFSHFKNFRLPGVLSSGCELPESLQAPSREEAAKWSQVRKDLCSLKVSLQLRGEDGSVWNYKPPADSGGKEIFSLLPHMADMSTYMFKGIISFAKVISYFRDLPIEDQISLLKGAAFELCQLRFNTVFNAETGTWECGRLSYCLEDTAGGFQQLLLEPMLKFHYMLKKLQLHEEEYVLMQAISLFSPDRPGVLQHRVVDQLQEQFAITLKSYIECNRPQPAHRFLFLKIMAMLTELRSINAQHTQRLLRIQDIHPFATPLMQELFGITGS
Cytochrome P450 3A4 (Homo sapiens), sequence (P08684 whole entry, looked up): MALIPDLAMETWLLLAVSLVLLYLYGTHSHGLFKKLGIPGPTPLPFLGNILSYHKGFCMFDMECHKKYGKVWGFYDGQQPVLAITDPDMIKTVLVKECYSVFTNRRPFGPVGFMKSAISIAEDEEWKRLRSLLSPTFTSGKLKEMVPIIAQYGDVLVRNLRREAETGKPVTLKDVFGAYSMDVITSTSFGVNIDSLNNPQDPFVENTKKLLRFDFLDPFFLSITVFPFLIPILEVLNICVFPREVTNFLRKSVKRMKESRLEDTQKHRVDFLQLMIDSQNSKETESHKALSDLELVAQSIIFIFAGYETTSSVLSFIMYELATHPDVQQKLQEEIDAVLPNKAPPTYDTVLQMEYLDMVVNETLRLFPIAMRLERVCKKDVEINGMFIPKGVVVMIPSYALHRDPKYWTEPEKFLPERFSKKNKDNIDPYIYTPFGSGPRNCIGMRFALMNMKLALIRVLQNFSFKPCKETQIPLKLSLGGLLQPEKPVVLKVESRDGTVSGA
Cytochrome P450 1A2 (Homo sapiens), sequence (P05177 whole entry, looked up): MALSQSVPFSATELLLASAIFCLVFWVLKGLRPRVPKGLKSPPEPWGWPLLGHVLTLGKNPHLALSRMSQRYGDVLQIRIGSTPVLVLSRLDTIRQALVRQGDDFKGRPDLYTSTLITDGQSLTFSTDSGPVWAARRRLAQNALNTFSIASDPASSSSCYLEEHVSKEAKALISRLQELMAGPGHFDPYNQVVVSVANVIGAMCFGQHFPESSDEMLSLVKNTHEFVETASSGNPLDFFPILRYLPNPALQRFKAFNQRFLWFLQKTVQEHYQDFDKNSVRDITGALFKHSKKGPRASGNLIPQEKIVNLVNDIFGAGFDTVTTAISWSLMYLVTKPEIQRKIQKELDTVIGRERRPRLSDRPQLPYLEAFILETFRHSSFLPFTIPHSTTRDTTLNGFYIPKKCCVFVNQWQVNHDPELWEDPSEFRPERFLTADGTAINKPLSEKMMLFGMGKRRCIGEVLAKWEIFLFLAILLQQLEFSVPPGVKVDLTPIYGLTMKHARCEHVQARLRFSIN
Nuclear receptor subfamily 1 group I member 2 (Rattus norvegicus), sequence (Q9R1A7 whole entry, looked up): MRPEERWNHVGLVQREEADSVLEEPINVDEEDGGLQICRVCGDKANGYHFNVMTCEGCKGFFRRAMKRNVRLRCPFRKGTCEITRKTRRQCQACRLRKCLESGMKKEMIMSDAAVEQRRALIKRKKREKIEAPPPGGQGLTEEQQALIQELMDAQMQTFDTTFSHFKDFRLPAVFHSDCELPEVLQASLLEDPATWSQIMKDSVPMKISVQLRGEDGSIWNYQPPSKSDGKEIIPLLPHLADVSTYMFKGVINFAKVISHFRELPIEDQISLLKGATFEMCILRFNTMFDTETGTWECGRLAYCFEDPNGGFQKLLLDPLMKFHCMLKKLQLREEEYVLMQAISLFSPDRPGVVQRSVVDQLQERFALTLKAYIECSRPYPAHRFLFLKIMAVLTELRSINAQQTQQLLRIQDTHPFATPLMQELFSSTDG
Voltage-gated inwardly rectifying potassium channel KCNH2 (Homo sapiens), sequence (Q12809 whole entry, looked up): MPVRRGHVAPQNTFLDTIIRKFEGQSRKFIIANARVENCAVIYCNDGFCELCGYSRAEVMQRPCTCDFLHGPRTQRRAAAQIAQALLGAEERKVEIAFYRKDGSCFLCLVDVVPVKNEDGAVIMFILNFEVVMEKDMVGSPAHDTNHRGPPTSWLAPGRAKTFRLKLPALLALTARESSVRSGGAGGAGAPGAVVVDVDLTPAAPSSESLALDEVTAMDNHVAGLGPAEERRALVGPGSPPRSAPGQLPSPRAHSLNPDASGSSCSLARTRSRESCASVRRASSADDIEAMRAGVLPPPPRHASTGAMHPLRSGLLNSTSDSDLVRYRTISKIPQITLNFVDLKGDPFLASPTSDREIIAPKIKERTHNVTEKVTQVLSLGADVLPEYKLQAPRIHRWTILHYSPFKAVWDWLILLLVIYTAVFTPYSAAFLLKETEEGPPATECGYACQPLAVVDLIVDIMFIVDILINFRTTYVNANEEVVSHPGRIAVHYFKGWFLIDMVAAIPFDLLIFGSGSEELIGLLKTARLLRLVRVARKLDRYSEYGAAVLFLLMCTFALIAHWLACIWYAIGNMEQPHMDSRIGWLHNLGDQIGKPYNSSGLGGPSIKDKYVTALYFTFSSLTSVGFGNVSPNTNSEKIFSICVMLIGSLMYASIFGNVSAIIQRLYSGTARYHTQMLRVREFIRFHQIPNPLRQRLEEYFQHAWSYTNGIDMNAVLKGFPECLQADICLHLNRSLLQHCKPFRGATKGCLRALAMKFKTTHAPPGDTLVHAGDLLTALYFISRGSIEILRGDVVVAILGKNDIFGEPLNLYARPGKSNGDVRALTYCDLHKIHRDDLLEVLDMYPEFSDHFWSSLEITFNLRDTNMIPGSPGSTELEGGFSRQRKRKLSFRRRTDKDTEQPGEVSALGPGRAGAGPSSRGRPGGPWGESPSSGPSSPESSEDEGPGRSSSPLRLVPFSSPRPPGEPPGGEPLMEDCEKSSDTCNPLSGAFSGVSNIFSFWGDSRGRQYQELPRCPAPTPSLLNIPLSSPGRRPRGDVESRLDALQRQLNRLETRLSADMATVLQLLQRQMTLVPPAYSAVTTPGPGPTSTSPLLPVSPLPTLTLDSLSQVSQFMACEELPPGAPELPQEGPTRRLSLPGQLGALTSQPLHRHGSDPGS
Cytochrome P450 2C19 (Homo sapiens), sequence (P33261 whole entry, looked up): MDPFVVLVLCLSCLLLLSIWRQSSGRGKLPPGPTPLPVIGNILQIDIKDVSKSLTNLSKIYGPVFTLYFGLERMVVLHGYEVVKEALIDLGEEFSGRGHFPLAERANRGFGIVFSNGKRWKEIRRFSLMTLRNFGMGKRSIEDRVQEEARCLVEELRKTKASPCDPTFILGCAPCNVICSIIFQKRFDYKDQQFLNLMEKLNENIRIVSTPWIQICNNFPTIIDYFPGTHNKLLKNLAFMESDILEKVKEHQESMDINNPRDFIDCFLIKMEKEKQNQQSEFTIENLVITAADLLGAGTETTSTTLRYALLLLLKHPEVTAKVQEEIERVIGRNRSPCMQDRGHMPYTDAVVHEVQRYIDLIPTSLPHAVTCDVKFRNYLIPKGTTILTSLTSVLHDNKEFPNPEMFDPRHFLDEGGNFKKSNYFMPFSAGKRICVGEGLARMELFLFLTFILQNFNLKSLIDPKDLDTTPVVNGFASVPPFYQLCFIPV

For the compound `CC(COC(=O)c1ccccc1)OC(=O)c1ccccc1` (stereo not drawn), the Potency result in assay [1], in assay [2], in assay [3], in [4] and in assay [9] was “inactive” throughout. Also, the Potency in assay [5] was 20 µM (active); in [6] it was 15.9 µM (active); in [7], 5.64 µM (active); in assay [8], 43.6 µM (active).

With `CC(=O)Oc1ccc(C2(c3ccc(OC(C)=O)cc3)C(=O)Nc3ccccc32)cc1`, the Potency entry in assay [1], in assay [2], in assay [3], in assay [4], in [11] and in [12] was “inactive” each time. The Potency entry in [13], in [7], in [8] and in [9] was “inactive” throughout. In addition, the max activation in assay [10] is -4.61% and -2.34%. The Potency was 11 µM (active) in [5] and 5.49 µM (active) in [6].

`COc1ccc2sc(C(=O)Nc3nnn[nH]3)c(OC(C)C)c2c1`: the Potency result in [1], in assay [13], in assay [5], in assay [7] and in [8] was “inactive” throughout. In addition, the Potency in [14] was 38.4 µM (active); in [6] it was 22.4 µM (active).

For the compound `Clc1ccc(C(c2ccccc2Cl)C(Cl)Cl)cc1` (stereo not drawn), the Potency result in [1], in assay [2], in assay [3], in assay [7] and in assay [9] was “inactive” throughout. The Potency in assay [4] was 10.9 µM (active); in assay [5] it was 1.59 µM (active) and 776 nM (active); in [6], 20 µM (active) and 9.77 µM (active).

On to `O=C1C=CC(=O)N1c1ccccc1`, for which the Potency entry in assay [1], in assay [2] and in assay [4] was “inactive” in each case. The Potency was 61.1 µM (active) in assay [3]; 39.9 µM (active) in [13]; 20 µM (active) in assay [5]; 28.3 µM (active) in [6]; 20 µM (active) in assay [7]; 49 µM (active) in assay [8].

As for `Cc1cc(C)c(C=O)c(C)c1`, the Potency result in [1], in [2], in assay [3], in [7], in assay [8] and in [9] was “inactive” throughout. Moreover, the Potency in [4] was 43.3 µM (active).

Take `O=C1OC(=O)c2ccc3c4c(ccc1c24)C(=O)OC3=O`: the Potency entry in [1], in [14], in [3], in [13], in assay [5] and in assay [6] was “inactive” in each case. Further, the Potency result in [7], in assay [8] and in assay [9] was “inactive” each time.

For `CCO[Si](C)(C)OCC`, the Potency result in assay [1], in assay [2], in [3], in assay [4], in assay [13] and in assay [5] was “inactive” each time. Moreover, the Potency result in assay [6], in assay [7], in [8] and in assay [9] was “inactive” each time.

On to `CCC1CCCCC1`, for which the Potency entry in [1], in [2], in assay [3], in [4], in assay [13] and in assay [5] was “inactive” throughout. In addition, the Potency result in assay [6], in [7], in assay [8] and in assay [9] was “inactive” in each case.

With `Oc1c(Br)cc(Br)c2cccnc12`, the Potency result in assay [1], in [2], in assay [3], in assay [13], in assay [5] and in assay [8] was “inactive” throughout. Further, the Potency result in assay [9] is “inactive”. The Potency was 29.8 µM (active) in [4] and 1 µM (active) in assay [11]. In assay [10], the max activation was -2.52%.

With `O=Cc1ccc(F)cc1`, the Potency result in [1], in [2], in [3], in [5], in assay [6] and in assay [7] was “inactive” in each case. Further, the Potency entry in assay [8] and in assay [9] was “inactive” in each case. In addition, the Potency in assay [13] was 35.6 µM (active).

Regarding `CCCCCCCC/C=C/CCCOC(C)=O`, the Potency entry in [1], in [2], in [3], in assay [4], in assay [13] and in assay [8] was “inactive” each time. In assay [9], the Potency entry was “inactive”. Further, in [5], the Potency was 31.7 µM (active).

In the case of `OCCCS`, the Potency result in assay [1], in [2], in assay [3], in assay [4], in assay [13] and in assay [5] was “inactive” in each case. Also, the Potency result in [6], in assay [7], in [8] and in assay [9] was “inactive” throughout.

`CCOCOCC`: the Potency entry in [1], in [2], in assay [3], in assay [4], in assay [13] and in [5] was “inactive” each time. Besides, the Potency result in assay [6], in [7], in assay [8] and in assay [9] was “inactive” throughout.

With `COc1ccc(C#N)cc1`, the Potency entry in [1], in assay [2], in assay [3], in assay [4], in assay [13] and in assay [5] was “inactive” in each case. Moreover, the Potency result in assay [6], in [8] and in assay [9] was “inactive” each time.

In the case of `CCOC(=O)[C@@](C)(N)Cc1ccc(O)c(O)c1`, the Potency result in assay [1], in assay [2], in assay [3], in assay [4], in [11] and in [12] was “inactive” throughout. For the same compound, the Potency result in assay [6], in [7], in [8] and in [9] was “inactive” in each case. Moreover, in [10], the max activation is -0.299%. The Potency in assay [13] is 8.71 µM (active).

On to `Clc1cccnc1`, for which the Potency entry in assay [1], in assay [2], in assay [3], in [4], in assay [13] and in assay [5] was “inactive” each time. Besides, the Potency result in assay [6], in assay [8] and in assay [9] was “inactive” throughout. The Potency in [7] is 35.6 µM (active).

Take `CC(C)OC(=O)c1cc(C(=O)OC(C)C)cc([N+](=O)[O-])c1`: the Potency result in assay [1] and in [9] was “inactive” in each case. For the same compound, the Potency in assay [4] is 19.8 µM (active); in [13], 6.87 µM (active); in [5], 0.0816 µM (active); in assay [6] it was 0.84 µM (active); in assay [7] it was 2.33 µM (active).

For the compound `Cc1cccc(Br)c1`, the Potency entry in assay [1], in assay [2], in assay [3], in assay [13], in assay [8] and in assay [9] was “inactive” each time. Further, the Potency was 35.8 µM (active) in [5] and 40.1 µM (active) in assay [6].

Turning to `CCCCCCC(C)Nc1ccc(Nc2ccccc2)cc1` (stereo not drawn), the Potency entry in [1] and in assay [2] was “inactive” each time. In addition, the Potency in assay [4] is 21.7 µM (active); in assay [13] it was 28.3 µM (active); in assay [5], 5.03 µM (active); in [6] it was 7.1 µM (active); in assay [7], 22.4 µM (active); in assay [9], 35.6 µM (active).
